Screens as filed in PubChem.
Most compounds without a hit are left out; they make up all but 6.3% or so of the library.
TGFb inhibitor = qHTS for Inhibitors of TGF-b; HepG2 CAGA-GFP TGF-b/SMAD3 reporter, GFP fluorescence, 18 h; TGF-beta stimulated, 500 pg/mL final; Potency, µM (doses to about 46.1 µM), actives largely listed as inhibitors; 410,000 compounds, 1.2% hits; AID 588855, 2011; note: nearly all actives have a fitted effect of over 65% in size
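HEPG2 CAGA-GFP, 1000 cells/well; 2 h settle, 37 C; cpd via pin tool; TGF-b 500 pg/mL final; 18 h, 37 C; GFP imaging ex488/em500-530; %Activity normalised to -TGF-b and +DMSO controls; CRC fit, curve class.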
RORg inh = qHTS for inhibitors of ROR gamma transcriptional activity. Nuclear receptor ROR-gamma (Mus musculus), P51450. Potency, µM (series often up to 53.6 µM), hits mostly inhibitors. Drosophila S2 Gal4-RORgamma UAS-luciferase reporter, 20 h. 310,000 compounds, 5.4% hits. AID 2551, 2010; note: nearly all actives have a fitted effect of over 60% in size
Target sequence (P51450 whole entry, looked up, the tested form may be a part): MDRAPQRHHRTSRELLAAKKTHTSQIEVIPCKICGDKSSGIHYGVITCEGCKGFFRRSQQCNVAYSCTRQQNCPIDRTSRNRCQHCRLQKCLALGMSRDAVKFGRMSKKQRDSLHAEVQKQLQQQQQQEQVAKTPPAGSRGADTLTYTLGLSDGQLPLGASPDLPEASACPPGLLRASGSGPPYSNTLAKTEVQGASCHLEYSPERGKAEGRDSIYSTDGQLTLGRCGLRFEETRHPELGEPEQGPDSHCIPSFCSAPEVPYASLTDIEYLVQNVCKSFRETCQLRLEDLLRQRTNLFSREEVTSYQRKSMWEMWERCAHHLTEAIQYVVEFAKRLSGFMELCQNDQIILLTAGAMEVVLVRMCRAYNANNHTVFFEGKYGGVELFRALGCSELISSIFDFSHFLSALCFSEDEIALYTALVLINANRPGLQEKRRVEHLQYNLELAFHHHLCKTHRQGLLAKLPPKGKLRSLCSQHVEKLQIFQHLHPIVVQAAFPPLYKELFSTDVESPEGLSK
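ROR gamma transcriptional activity was tracked as Gal4-UAS luciferase output in stably transfected Drosophila Schneider cells, with compound added 1 hr before 700 uM copper sulfate induction and a 20 hr ambient-temperature incubation.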
VP16 counter = VP16 counterscreen qHTS for inhibitors of ROR gamma transcriptional activity | Drosophila S2 Gal4-VP16 UAS-luciferase, luminescence, 20 h | Potency, µM (series often up to 53.6 µM), usual class: inhibitors | 310,000 compounds, 3.5% hits | AID 2546, 2010;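 note: Gal4-VP16 expression switched on by copper sulfate through the metallothionein promoter; nearly all actives have a fitted effect of over 50% in size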
ATXN viability = Viability Counterscreen for Primary qHTS for Inhibitors of ATXN expression; Potency, µM (doses to about 56.7 µM), usual class: cytotoxic; S2 cells (HEK-293 line with an ATXN2-luciferase reporter) viability, CellTiter-Fluor protease fluorescence, 24 h; 400,000 compounds, 0.49% hits; note: nearly all actives have a fitted effect of over 40% in size
HepG2 tox = qHTS for Inhibitors of TGF-b: Cytotox Counterscreen; HepG2 CAGA-GFP viability, ATP luminescence, 18 h; Potency, µM (highest dose often 46.1 µM), most hits filed as cytotoxic; 410,000 compounds, 0.76% hits; AID 588856, 2011
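CellTiter-Glo luminescence gave cytotoxicity after 18 hours at 37 degrees C. The cells were HepG2 CAGA-GFP in 1% FBS DMEM, stimulated with 500 pg/mL TGF-beta after compound addition. %Activity was normalised to no-cell wells (complete cell-killing) and DMSO (no toxicity), and curves were fitted and classified.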
ATXN2 expr inh = Primary qHTS for Inhibitors of ATXN expression; HEK-293 ATXN2-luciferase reporter, luminescence, 24 h; Potency, µM (top dose mostly 57 µM), hits mostly inhibitors; 360,000 compounds, 0.72% hits; note: nearly all actives have a fitted effect of over 55% in size
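qHTS (up to 57 uM final) was run with 24 h compound exposure of reporter cells at 37 °C. Each well was multiplexed: SteadyGlo luminescence measured ATXN2-luciferase expression after a fluorogenic Gly-Phe-AFC viability readout (25 uM final).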
Large screens that a line does not name were inactive; ! = a repeat was not active. Calls come from the whole dose curve; as a rule, active = well fitted curve in the direction sought with a large enough effect; inconclusive = small, poorly fitted or top-dose-only effect, or another doubt; inactive = no such curve, though single readings can be large; an effect the other way counts as inactive or inconclusive.

COC(=O)c1ccc(/C=N/Nc2nc(C)c(C)s2)cc1	TGFb inhibitor inconclusive, VP16 counter inconclusive (no result: ATXN viability)
CC1C/C(=C/c2ccccn2)C(=O)/C(=C/c2ccccn2)C1 (stereo not drawn)	TGFb inhibitor 1.3µM, RORg inh 2.8µM, VP16 counter 1.4µM, ATXN2 expr inh inconclusive (no result: ATXN viability)
Cc1ccc(C)c(C(O)c2ncc(-c3ccccc3Cl)[nH]2)c1 (stereo not drawn)	none (no result: RORg inh, VP16 counter)
COc1ccc(C(=O)Nn2c(SCC(=O)NC3CCCCC3)nc3ccccc3c2=O)cc1	RORg inh inconclusive, VP16 counter 13µM, ATXN2 expr inh inconclusive
CCN(CC)c1ccc(/C=N/NC(=O)Cc2ccc(OC)c(OC)c2)cc1	none
Cc1ccccc1NC(=S)NNC(=O)c1cccnc1	RORg inh 6.3µM, VP16 counter 16µM
COc1ccc(Cl)cc1S(=O)(=O)N1CCN(C(=O)c2cc(-c3ccc(Br)cc3)n[nH]2)CC1	TGFb inhibitor 8.9µM (no result: RORg inh, VP16 counter, ATXN viability, ATXN2 expr inh)
COc1ccc(CN2CCOc3ccc(CN4CCC(O)(c5cccnc5)CC4)cc3C2)cc1OC	none (no result: TGFb inhibitor, RORg inh, VP16 counter, HepG2 tox, ATXN2 expr inh)
CCc1nc2ccc(C(=O)NCc3ccc4c(c3)OCO4)cn2c1N(C)CCC(C)C	TGFb inhibitor inconclusive, ATXN viability inconclusive, ATXN2 expr inh inconclusive (no result: RORg inh, VP16 counter)
O=C(O)CCc1nn2c3ccccc3nc2n(Cc2ccccc2)c1=O	ATXN viability inconclusive
CC(=O)O[C@@H]1C[C@H]2C(C)=C[C@H]3OC(=O)[C@@H](C)[C@H]3C[C@H]2[C@]1(C)O	none
CCOC(=O)C1=C(C)N(CC)C(=S)NC1c1ccccc1OC(F)F (stereo not drawn)	RORg inh 2µM, VP16 counter inconclusive, ATXN2 expr inh inconclusive
O=c1[nH][nH]c(-c2ccccc2O)c1C(C[N+](=O)[O-])c1ccc(Br)cc1 (stereo not drawn)	TGFb inhibitor inconclusive, RORg inh inconclusive, VP16 counter inconclusive, ATXN viability inconclusive, ATXN2 expr inh inconclusive
CN(C)C(=O)c1ccc(-c2ccc3ncnc(N4CCC(C(=O)O)CC4)c3c2)cc1	none (no result: TGFb inhibitor, ATXN viability, HepG2 tox, ATXN2 expr inh)
O=C(Nc1nc2ccccc2[nH]1)c1ccc(OC(F)F)cc1	RORg inh 5.6µM, VP16 counter inconclusive
O=C(O)CCC/C=C\CC1C2CCC(O2)C1CNNC(=O)Nc1ccccc1 (stereo not drawn)	none (no result: TGFb inhibitor, ATXN viability, HepG2 tox, ATXN2 expr inh)
CC(C)N(Cc1nc(-c2ccc(Cl)cc2)no1)Cc1nccn1C	RORg inh 5.01µM, VP16 counter inconclusive
CCc1ccc(NC(=S)N2CCCC2)cc1	RORg inh inconclusive
Cc1n[nH]c(C)c1Cc1sc2c(c1C(=O)N1C[C@H](O)CO1)c(=O)n(C)c(=O)n2CC(C)C	none (no result: TGFb inhibitor, RORg inh, VP16 counter, ATXN viability, HepG2 tox)
S=C(NCCc1ccc(Cl)cc1)NCc1ccco1	RORg inh 11µM
CC(C)C[C@H](NC(=O)CNC(=O)[C@H](C)NC(=O)[C@H](CC(C)C)NC(=O)[C@H](CCCNC(=N)N)NC(=O)[C@H](Cc1cnc[nH]1)NC(=O)[C@@H](NC(=O)[C@@H](N)C(C)C)[C@@H](C)O)C(=O)N[C@@H](CC(C)C)C(=O)N[C@@H](CO)C(=O)N[C@@H](CCCNC(=N)N)C(=O)N[C@@H](CO)C(=O)NCC(=O)NCC(=O)N[C@H](C(=O)N[C@H](C(=O)N[C@@H](CCCCN)C(=O)N[C@@H](CC(N)=O)C(=O)N[C@@H](CC(N)=O)C(=O)N[C@@H](Cc1ccccc1)C(=O)N[C@H](C(=O)N1CCC[C@H]1C(=O)N[C@H](C(=O)N[C@@H](CC(N)=O)C(=O)N[C@H](C(=O)NCC(=O)N[C@@H](CO)C(=O)N[C@@H](CCCCN)C(=O)N[C@@H](C)C(=O)N[C@@H](Cc1ccccc1)C(N)=O)C(C)C)[C@@H](C)O)C(C)C)C(C)C)C(C)C	none (no result: TGFb inhibitor, ATXN viability, HepG2 tox, ATXN2 expr inh)
C=CCn1c(C(CCCC)CC(O)COCC(C)C)n[nH]c1=S (stereo not drawn)	RORg inh 10µM, VP16 counter inconclusive
CN(CC(=O)Nc1ccccc1)CC(=O)Nc1ccccc1Cl	none
O=C(NNC(=S)NC(=O)c1cccnc1)c1ccc(F)cc1	RORg inh 16µM, VP16 counter inconclusive
O=C1/C(=C/c2ccccn2)COc2ccccc21	none
O=C(CSc1nc2ccccc2c(=O)n1Cc1ccc(F)cc1)NCc1cccs1	RORg inh 2.8µM, VP16 counter 5µM (no result: ATXN2 expr inh)
NCCCCCCN	none (no result: TGFb inhibitor, ATXN viability, HepG2 tox, ATXN2 expr inh)
COc1cccc(C(=S)N2CCCC2)c1OC	RORg inh inconclusive, VP16 counter 0.079µM (no result: ATXN2 expr inh)
O=C(/C=C/c1cccs1)c1cc(Br)ccc1OC(=O)N1CCOCC1	RORg inh inconclusive, VP16 counter inconclusive, HepG2 tox 11µM, ATXN2 expr inh inconclusive
CCCCNc1nc(C)nc2c1nc(-c1ccccc1)n2CCN1CCCCC1	RORg inh 14µM (no result: TGFb inhibitor, ATXN viability, HepG2 tox, ATXN2 expr inh)
Cc1cccc(N2CCN(C(=O)CN3C(=O)COc4ccc(S(=O)(=O)N5CCC(C)CC5)cc43)CC2)c1C	none (no result: RORg inh, VP16 counter)
O=C(Nc1ccncc1)c1c(Cl)cccc1Cl	TGFb inhibitor inconclusive, RORg inh inconclusive, VP16 counter inconclusive
O=C(NCc1ccco1)c1ccccc1NS(=O)(=O)c1ccc(Cl)s1	none
N#Cc1ccc(NC(=S)Nc2ccccc2)cc1	none
O=C(C1=C[C@H](C2CCCCC2)C[C@H](OCc2ccc(CO)cc2)O1)N1CCN(Cc2ccc3c(c2)OCO3)CC1	TGFb inhibitor inconclusive, ATXN viability inconclusive, ATXN2 expr inh inconclusive
CCc1nnc(NC(=O)c2ccc(OC)cc2)s1	RORg inh 7.9µM
CC(=O)Nc1ccc(-c2cc(NC(C)=O)n(-c3ccccc3)n2)cc1	none
CCCC(=O)Nc1ccccc1NC(=O)CN(C)S(=O)(=O)c1ccc(C)cc1	HepG2 tox 12.6µM
CC(=O)c1cccc(NS(=O)(=O)c2ccc(NC(=O)N3CCCCC3)cc2)c1	VP16 counter 10µM, ATXN viability inconclusive
O=S(=O)(Nc1cc(O)cc2cccnc12)c1ccc(Cl)s1	RORg inh 3.98µM, VP16 counter inconclusive (no result: TGFb inhibitor, ATXN viability, HepG2 tox, ATXN2 expr inh)
CC(c1ccco1)N(C(=O)COc1ccc(Cl)cc1Cl)c1ccccn1 (stereo not drawn)	RORg inh inconclusive, VP16 counter 11µM
N[C@@H](C(=O)O)[C@H](CC(=O)O)c1ccc(Cl)cc1	none (no result: TGFb inhibitor, ATXN viability, HepG2 tox, ATXN2 expr inh)
O=C(C1CCC1)N(CCc1ccccc1)Cc1nc2ccccc2c(=O)[nH]1	RORg inh 1.8µM, VP16 counter 7.9µM, ATXN viability inconclusive
Cc1ccc(-c2nc(SCCOc3ccccc3C)n3[nH]c(=O)cc3n2)cc1	TGFb inhibitor 11.2µM, ATXN viability inconclusive, ATXN2 expr inh inconclusive (no result: RORg inh, VP16 counter)
CN(CC1CCCO1)S(=O)(=O)c1ccc(C(=O)Nc2nnc(-c3ccccc3)o2)cc1 (stereo not drawn)	RORg inh 0.631µM, VP16 counter 0.562µM
Cc1cc(-c2ccc(S(=O)(=O)Nc3cccc(C)c3C)s2)on1	none (no result: RORg inh, VP16 counter, ATXN viability, ATXN2 expr inh)
Cc1ccc(S(=O)(=O)N2CCCc3cc(NC(=O)c4ccc(Cl)cc4)ccc32)cc1	ATXN viability inconclusive (no result: RORg inh, VP16 counter)
CCCc1c(C(=O)N/N=C/c2ccc(C)s2)nnn1-c1nonc1N	RORg inh 1µM, VP16 counter 2.8µM
C=CCn1c(=S)[nH]c2scc(-c3ccc(C)o3)c2c1=O	RORg inh 0.28µM, VP16 counter 1.3µM
